CYP2C9 act = human CYP2C9 activators, primary screen, biochemical, luminescence. activation factor at 5 µM. AID 1024, 2008. recombinant CYP2C9, luciferin-H conversion; hits give high values; factor 1 = untreated enzyme, 0 = blocked. 1.4% of 96,000 active;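 active = activation factor of 2 or more for CYP2C9 at a 5 µM dose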;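 also: 0 = sulfaphenazole-blocked wells and 1 = vehicle-only wells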
CYP2C19 inhib = blockers of cytochrome P450 2C19 activity – biochemical, luminescence, ADME assay, primary screen | CYP2C19 Supersomes, luciferin-H EGE luminescence, 30 min | inhibition, % at 5 µM | 21% of 96,000 active | AID 778, 2007;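 active = CYP2C19 inhibition above a set limit at 5 µM in the primary screen, cut at about 50% in these data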;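 also: plate controls were negative control wells for no effect and 2.5 mM tranylcypromine positive control for full effect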
CYP2C9 inhib = blockers of cytochrome P450 2C9 activity – biochemical, luminescence, ADME assay, primary screen. AID 777, 2007. inhibition, % at 5 µM. P11712. 20% of 96,000 active. CYP2C9 Supersomes, luciferin-H conversion;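 active = blocking of liver enzyme CYP2C9 beyond about 50% at 5 µM, limit read from the data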
CYP2C19 activ = human CYP2C19 activators, primary screen, biochemical, luminescence; Cytochrome P450 2C19 (Homo sapiens), P33261; recombinant CYP2C19, luciferin-H EGE luminescence; hits give high values; 0 = fully inhibited enzyme, 1 = untreated enzyme; activation factor at 5 µM; 96,000 tested, under 10 active; AID 1025, 2008;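 active = activation factor of at least 2 at 5 µM in the primary screen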;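 also: 0 = wells with 2.5 mM tranylcypromine and 1 = vehicle-only wells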
DAT uptake mod = changed hDAT dopamine uptake under cocaine IC80, either direction, primary screen, cocaine antagonist project, cell-based, LLC-PK1 hDAT, [14C]-dopamine uptake, MLSMR. Sodium-dependent dopamine transporter (Homo sapiens), Q01959. LLC-PK1 hDAT cells, [14C]-dopamine uptake with cocaine IC80; actives deviate in either direction. 1.3% of 110,000 active. B-score at 10 µM;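 active = Z score or B-score, a plate-position-corrected score, falls beyond the plate's 99.7% confidence bounds, in either direction; inactive = both scores lie inside the 99.7% bounds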;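 also: scored against the spread of the other compound wells on the same plate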
Target sequence (Q01959 whole entry, looked up): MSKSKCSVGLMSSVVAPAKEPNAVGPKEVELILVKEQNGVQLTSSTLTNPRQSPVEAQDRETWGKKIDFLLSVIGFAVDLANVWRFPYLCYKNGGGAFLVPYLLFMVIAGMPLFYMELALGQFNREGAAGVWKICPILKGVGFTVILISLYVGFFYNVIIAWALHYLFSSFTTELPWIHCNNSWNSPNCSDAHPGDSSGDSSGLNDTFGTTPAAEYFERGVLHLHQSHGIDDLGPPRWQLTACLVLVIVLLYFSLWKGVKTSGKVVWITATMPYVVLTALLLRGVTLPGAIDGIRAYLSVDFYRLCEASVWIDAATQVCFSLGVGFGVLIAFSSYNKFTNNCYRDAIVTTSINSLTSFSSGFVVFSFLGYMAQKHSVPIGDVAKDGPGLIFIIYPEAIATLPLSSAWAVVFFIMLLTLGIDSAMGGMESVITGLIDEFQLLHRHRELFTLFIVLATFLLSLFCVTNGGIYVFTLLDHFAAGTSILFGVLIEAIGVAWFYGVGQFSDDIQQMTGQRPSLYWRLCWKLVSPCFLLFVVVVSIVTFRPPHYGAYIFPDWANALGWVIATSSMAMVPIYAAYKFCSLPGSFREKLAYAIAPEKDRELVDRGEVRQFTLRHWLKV
D1 mod = D1 CRE-luciferase signal change, two-sided – cell-based, HEK293 D1, dopamine EC30, D1 allosteric modulator project, primary screen; D(1A) dopamine receptor (Homo sapiens), P21728; dopamine EC30 potentiation; actives deviate in either direction; B-score at 10 µM; 5.9% of 58,000 active; AID 641, 2007;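 active = luminescence count or its row- and column-corrected plate score outside the 99.7% band of the plate's sample wells, on either side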
Starred values were filed as active, the others as inactive; x = not tested or not shown; ! = not confirmed by another sample. This is a sample that favours compounds with a hit; in the whole collection about 28% have one here.

SMILES | CYP2C9 act | CYP2C19 inhib | CYP2C9 inhib | CYP2C19 activ | DAT uptake mod | D1 mod
CCOc1ccc2[nH]c(=O)c(CN(CCO)C(=O)CC)cc2c1 | 0.9 | 2.9 | 14.6 | 1 | 0.267 | -0.0758
CC(C)(C)n1nnnc1C(c1cccs1)N1CCN(Cc2ccc3c(c2)OCO3)CC1 (stereo unspecified) | 0.6 | 52.7* | 38.3 | 0.5 | 1.65 | x
O=C(CCNS(=O)(=O)c1cccs1)NCc1ccccc1 | 0.8 | 83.3* | 22.6 | 0.2 | -0.796 | x
COc1ccc(C(C)=O)cc1CSc1nnc(-c2ccc(Cl)cc2)n1-c1ccccc1 | 0.5 | 50.3* | 45.1 | 0.5 | -0.137 | x
CS(=O)(=O)Nc1ccccc1C(=O)N1CCN(c2ccccc2)CC1 | 1 | 71.0* | -0.7 | 0.3 | x | x
CCOC(=O)C1=C(C)N(C)C(C)=C(C(=O)OCC)C1c1cccnc1 | 0.2 | 86.6* | 83.9* | 0.1 | 0 | -0.301
CC(C)(C)n1cnc2cc(NS(=O)(=O)c3ccc(Br)cc3)ccc21 | 0 | 100.3* | 98.6* | 0 | -0.0859 | 0.0794
COc1cc(OC)c(S(=O)(=O)NCc2ccco2)cc1S(=O)(=O)NCc1ccco1 | 1.1 | -8.7 | -6.8 | 1.1 | -0.333 | 0.0136
NNC(=O)CCc1c[nH]c2ccccc12 | x | x | x | x | -0.47 | x
Cc1noc(NS(=O)(=O)c2ccc(N/C=C/C(=O)c3cccnc3)cc2)c1C | 1.1 | -9.5 | -9.1 | 1.1 | -0.186 | 1.32
COc1cccc(NC(=O)CN(c2cccc(C(F)(F)F)c2)S(C)(=O)=O)c1 | 0.3 | 88.3* | 70.5* | 0.1 | 0.189 | -0.22
Cc1cc(C)c2c(=O)[nH]n(C3CC(C)N(C)CC3C)c2n1 (stereo unspecified) | 1.1 | 1.5 | -8.7 | 1 | -0.0422 | -1.93*
O=C(CN1CCOCC1)N1CCN(c2ccc3ccccc3n2)CC1 | x | x | x | x | -0.00567 | x
CCOc1ccc(S(=O)(=O)NCCOC)cc1C | 3* | 89.4* | -197.8 | 0.1 | 0.479 | x
COc1ccc2[nH]c(=O)c(CN(Cc3cccnc3)C(=O)Nc3ccccc3)cc2c1 | 0.1 | 87.8* | 88.3* | 0.1 | 0.545 | x
CC(=O)C[C@H]1c2cc(C(F)(F)F)ccc2S(=O)(=O)N1c1ccc(N(C)C)cc1 | x | x | x | x | 0.981 | x
COc1ccc(NC(=O)NC2(C(=O)N3CCCCCC3)CCCCC2)cc1 | 0.4 | 29.3 | 60.4* | 0.7 | -0.353 | -0.349
C=CCn1c(CCNC(=O)c2ccccc2F)nnc1SCC(=O)Nc1nc(C)cs1 | 0.5 | 30.9 | 50.5* | 0.7 | 0.155 | -0.603
COc1ccc(-c2cnc3nc[nH]c(=O)c3n2)cc1 | x | x | x | x | 1 | x
COc1cccc(OC)c1C(=O)N1CCN(Cc2ccc3c(c2)OCO3)CC1 | 0.4 | 56.7* | 60.8* | 0.4 | -0.527 | -0.274
Cc1ccc2cc3cc(C(=O)N(CC(=O)NC4CCCC4)c4cccc(C)c4C)sc3nc2c1 | 0.1 | 46.7 | 94.5* | 0.5 | -0.877 | x
Cc1ccc(CNS(=O)(=O)c2ccc3oc(C(=O)O)c(C)c3c2)cc1 | 0.3 | -10.7 | 66.6* | 1.1 | 0.211 | -0.0703
COc1ccc(N(C(=O)Nc2ccc(Cl)cc2)C2=NCCC2)cc1 | 0.5 | 9.7 | 53.9* | 0.9 | 0.104 | 0.352
COC(=O)c1ccc([C@H]2C=C(C(=O)O)O[C@@H](OCc3ccc(CO)cc3)C2)cc1 | x | x | x | x | -0.162 | x
O=C(CNC(=O)c1ccco1)Nc1cc(Cl)ccc1N1CCOCC1 | 0.3 | 38.2 | 73.2* | 0.6 | -0.602 | 0.912
SMILES | CYP2C9 act | CYP2C19 inhib | CYP2C9 inhib | CYP2C19 activ | DAT uptake mod | D1 mod
Cc1cc2nc(C(F)(F)F)[nH]c(=O)n2n1 | 1.1 | -4.3 | -9.9 | 1 | -0.0175 | -1.48
CCOC(=O)N1CCC(=C2c3ccc(Cl)cc3CCc3cccnc32)CC1 | x | x | x | x | 2.34 | -1.38
COc1cc(S(=O)(=O)N(C)C)ccc1F | x | x | x | x | 0.0021 | -0.794
Cn1c(NC(=O)c2ccccc2F)cc(=O)n(C)c1=O | 1 | -0.6 | 0.1 | 1 | 0.364 | 0.34
Cc1ccc(C(C)C)c(OCCNC(=O)c2cncc(Br)c2)c1 | 0.4 | 71.8* | 63.1* | 0.3 | 0.0488 | x
COc1ccc(Nc2nc(N3CCCC3)nc(N3CCCC3)n2)c(OC)c1 | 1.1 | -2.0 | -7.1 | 1 | 0.947 | x
CCOC(=O)C1C(=O)NC(N2CCCCC2)=NC1c1ccco1 (stereo unspecified) | 1.1 | -22.1 | -10.7 | 1.2 | -0.795 | -0.063
COc1cccc(CNc2ncnc3cc(OC)c(OC)cc23)c1 | 1.5 | 13.2 | -46.6 | 0.9 | 1.16 | x
CNC(=O)NC(=O)CSc1nc2cc(C(=O)OC)ccc2c(=O)n1-c1ccccc1 | 0.8 | -1.4 | 15.0 | 1 | -0.105 | 0.126
COc1ccc(OC)c(S(=O)(=O)N2CCN(C34CC5CC(CC(C5)C3)C4)CC2)c1 | 1.2 | 15.9 | -23.8 | 0.8 | -0.0157 | 0.0218
Cc1ccc(C(=O)Nc2ccc3nc(C)sc3c2)s1 | 0.1 | 33.8 | 86.6* | 0.7 | 1.13 | x
COc1ccc2nc(NC(=O)CSc3nccc(C)n3)sc2c1 | 0.9 | 30.3 | 13.8 | 0.7 | x | x
CC(C)CNC(=O)c1c2c(nc3ccccc13)-c1ccccc1CC2 | 0.5 | 16.6 | 46.5 | 0.8 | 1.07 | x
CCn1c(CCNC(=O)c2cccs2)nnc1SCC(=O)c1ccc(OC)cc1 | x | x | x | x | -0.43 | 0.631
Cn1c(N)c(N2CCCCC2)c(=O)n(CC(=O)Nc2ccc(Cl)c(Cl)c2)c1=O | 0 | 93.7* | 97.9* | 0.1 | 1.57 | x
O=C(NC1CCCCC1)C(c1ccncc1)N(Cc1ccc2c(c1)OCO2)C(=O)c1cnsn1 (stereo unspecified) | x | x | x | x | -0.143 | x
COc1cccc(OC)c1C(=O)N1CCN(Cc2ccccc2C)CC1 | 0.3 | 79.0* | 74.5* | 0.2 | -0.503 | -0.731
Cc1cccc(NC(=O)c2cc3ccccc3o2)c1 | x | x | x | x | 0.652 | -2.16
Cc1ccc(S(=O)(=O)NCCc2ccccc2)cc1 | 0.4 | 96.5* | 64.9* | 0 | 0.953 | x
Cc1ccc(-c2noc(C3CCCN(C(=O)C4CCCCC4)C3)n2)o1 (stereo unspecified) | 0.4 | 53.1* | 59.6* | 0.5 | 1 | x

Assay outcomes (PubChem)
